Experimental data: PubChem BioAssay (NCATS)
“And” between values parts separate entries of the source, which are not always exact repeats. Equal values may be shown once. A number with no mark means an inactive call. Inconclusive results are not listed. Where a call stands in place of a potency, no number is given. The source made the active and inactive calls. Unless noted, calls follow the shape of the dose curve; as a rule, active = well fitted curve in the direction sought with a large enough effect; inconclusive = small, poorly fitted or top-dose-only effect, or another doubt; inactive = no such curve, though single readings can be large; an effect the other way counts as inactive or inconclusive.

Experiments:
[1] = target: Voltage-gated inwardly rectifying potassium channel KCNH2 (Homo sapiens) (UniProt Q12809); test: qHTS Assay for Small Molecule Inhibitors of the Human hERG Channel Activity (AID 588834);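 also: lower thallium flux fluorescence means stronger hERG block; nearly all actives have a fitted effect of over 50% in size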; also: potency is read from the fitted curve at half-maximal effect
Voltage-gated inwardly rectifying potassium channel KCNH2 (Homo sapiens), sequence (Q12809 whole entry, looked up): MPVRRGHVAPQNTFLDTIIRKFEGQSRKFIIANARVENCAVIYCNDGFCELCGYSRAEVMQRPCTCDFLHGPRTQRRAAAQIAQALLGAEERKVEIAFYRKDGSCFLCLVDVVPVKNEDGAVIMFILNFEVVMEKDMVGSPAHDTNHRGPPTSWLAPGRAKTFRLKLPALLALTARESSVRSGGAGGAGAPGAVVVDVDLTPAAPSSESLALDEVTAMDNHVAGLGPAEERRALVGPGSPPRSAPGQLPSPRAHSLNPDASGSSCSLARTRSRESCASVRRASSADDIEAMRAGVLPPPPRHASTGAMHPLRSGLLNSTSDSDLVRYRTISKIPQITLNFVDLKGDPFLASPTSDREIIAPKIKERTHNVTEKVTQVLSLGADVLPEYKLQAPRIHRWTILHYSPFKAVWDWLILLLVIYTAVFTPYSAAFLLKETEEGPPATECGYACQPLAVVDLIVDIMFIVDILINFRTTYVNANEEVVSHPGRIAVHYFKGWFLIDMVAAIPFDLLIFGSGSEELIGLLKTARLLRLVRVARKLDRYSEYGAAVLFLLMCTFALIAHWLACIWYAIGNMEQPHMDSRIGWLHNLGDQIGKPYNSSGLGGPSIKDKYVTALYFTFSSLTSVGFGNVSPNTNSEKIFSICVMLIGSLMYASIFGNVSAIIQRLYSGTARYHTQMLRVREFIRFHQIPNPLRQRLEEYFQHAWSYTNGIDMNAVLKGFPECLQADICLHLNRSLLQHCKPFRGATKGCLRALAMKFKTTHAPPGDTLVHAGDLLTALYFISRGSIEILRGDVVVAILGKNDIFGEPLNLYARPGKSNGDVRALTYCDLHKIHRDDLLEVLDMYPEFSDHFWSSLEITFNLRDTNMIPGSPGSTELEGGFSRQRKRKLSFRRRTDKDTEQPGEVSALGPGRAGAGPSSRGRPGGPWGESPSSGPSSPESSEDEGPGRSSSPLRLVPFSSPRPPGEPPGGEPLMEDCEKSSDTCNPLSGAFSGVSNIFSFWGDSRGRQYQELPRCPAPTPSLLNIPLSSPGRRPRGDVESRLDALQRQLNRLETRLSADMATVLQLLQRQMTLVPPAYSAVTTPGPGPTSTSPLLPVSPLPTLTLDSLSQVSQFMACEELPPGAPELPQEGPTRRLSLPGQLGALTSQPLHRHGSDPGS
Method in brief: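 Thallium serves as surrogate for K+ influx through BacMam-delivered hERG in U2OS cells. Compounds are added for about 10 minutes after dye loading; stimulation buffer then starts flux, monitored kinetically on FDSS.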

[2] = target: Luciferin 4-monooxygenase (Photinus pyralis) (UniProt P08659); test: Biochemical firefly luciferase enzyme assay for NPC (AID 624030); also: nearly all actives have a fitted effect of over 70% in size; also: potency is read from the fitted curve at half-maximal effect
Luciferin 4-monooxygenase (Photinus pyralis), sequence (P08659 whole entry, looked up): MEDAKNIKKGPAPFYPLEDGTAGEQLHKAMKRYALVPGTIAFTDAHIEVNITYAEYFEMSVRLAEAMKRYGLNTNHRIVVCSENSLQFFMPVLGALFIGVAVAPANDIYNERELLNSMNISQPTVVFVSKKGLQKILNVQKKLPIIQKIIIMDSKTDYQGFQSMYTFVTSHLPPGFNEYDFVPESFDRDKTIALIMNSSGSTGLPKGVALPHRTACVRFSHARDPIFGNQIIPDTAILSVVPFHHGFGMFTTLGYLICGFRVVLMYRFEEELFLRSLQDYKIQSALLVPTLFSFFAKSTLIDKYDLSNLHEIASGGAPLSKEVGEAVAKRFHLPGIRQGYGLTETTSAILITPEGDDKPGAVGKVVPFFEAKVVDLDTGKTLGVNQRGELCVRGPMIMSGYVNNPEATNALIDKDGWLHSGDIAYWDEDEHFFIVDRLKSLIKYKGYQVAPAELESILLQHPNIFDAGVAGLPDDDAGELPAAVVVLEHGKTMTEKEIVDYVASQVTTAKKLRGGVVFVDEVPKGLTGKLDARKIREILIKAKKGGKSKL
Method in brief: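 Counter-screen for direct inhibition of the luciferase enzyme by approved-drug library compounds, run at 10 nM enzyme in 50 mM Tris acetate (final). Luminescence was read within 5 min of enzyme-buffer addition and normalized to PTC124 versus DMSO (0%).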

[3] = S16 Schwann cell viability assay (CellTiter-Glo assay) (AID 624031);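 also: cellular ATP luminescence as a viability measure; series mostly up to about 58 µM; nearly all actives have a fitted effect of over 70% in size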
Method in brief: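 Native S16 rat Schwann cells, 500-750 cells/well in DMEM with 10% FBS, dosed with compound after overnight culture and incubated 24h at 37 degree Celsius/5% CO2. Viability by CellTiter-Glo luminescence; % activity normalized to no-cell wells and DMSO-treated cells.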

[4] = S16 Schwann cell PMP22 intronic element beta-lactamase assay (AID 624044; calls by dose curve; also: nearly all actives have a fitted effect of over 15% in size)
Method in brief: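 Beta-lactamase reporter under a PMP22 intronic regulatory element in stable S16 rat Schwann cells; 24 h compound exposure. 460 nm blue signal normalized between DMSO (0%) and potassium clavulanate, with 535 nm FRET tracking viability; curves classed by r2 and response.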

[5] = target: Glutaminase kidney isoform, mitochondrial (Homo sapiens) (UniProt O94925); test: qHTS for Inhibitors of Glutaminase (GLS): LOPAC Validation (AID 624146);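 also: glutamate product detected by oxidase and peroxidase coupled Amplex red fluorescence gain; series mostly up to about 46 µM; nearly all actives have a fitted effect of over 60% in size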
Glutaminase kidney isoform, mitochondrial (Homo sapiens), sequence (O94925 whole entry, looked up, canonical isoform): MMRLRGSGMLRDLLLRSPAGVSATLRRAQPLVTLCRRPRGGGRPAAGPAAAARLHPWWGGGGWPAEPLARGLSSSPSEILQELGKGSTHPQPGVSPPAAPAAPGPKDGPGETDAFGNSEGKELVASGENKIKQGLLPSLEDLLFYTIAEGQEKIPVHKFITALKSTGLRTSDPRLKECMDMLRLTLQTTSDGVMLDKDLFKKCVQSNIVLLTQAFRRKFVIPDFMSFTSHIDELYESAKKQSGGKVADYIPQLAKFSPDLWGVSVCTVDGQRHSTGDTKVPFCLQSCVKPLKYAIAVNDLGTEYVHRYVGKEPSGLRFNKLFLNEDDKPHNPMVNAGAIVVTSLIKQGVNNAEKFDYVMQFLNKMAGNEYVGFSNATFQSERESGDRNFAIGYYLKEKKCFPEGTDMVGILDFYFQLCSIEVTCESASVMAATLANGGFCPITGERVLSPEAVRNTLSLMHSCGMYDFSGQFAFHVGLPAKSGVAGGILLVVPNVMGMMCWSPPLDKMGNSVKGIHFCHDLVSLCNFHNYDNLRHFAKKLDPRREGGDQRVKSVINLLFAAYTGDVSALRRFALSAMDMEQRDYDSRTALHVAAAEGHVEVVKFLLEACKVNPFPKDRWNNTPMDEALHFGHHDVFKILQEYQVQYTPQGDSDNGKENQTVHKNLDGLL
Method in brief: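 Assay buffer: 45 mM KH2PO4 pH 8.2, 0.02% Tween-20. hKGA acts on L-glutamine (1 mM solution added); product glutamate is reported by an oxidase/peroxidase Amplex Red coupling, with fluorescence taken at baseline and 30 min.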

[6] = qHTS of Trypanosoma Brucei Inhibitors: LOPAC Validation (AID 624147)
Method in brief: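 Luminescent Kinase-Glo Plus end-point after 45 min room-temperature reaction of T. brucei pyruvate kinase started with 130 uM ADP (final). Buffer TEA 50 mM pH 7.2 with KCl, MgCl2, BSA, Tween-20; titration-based qHTS with fitted concentration-effect curves.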

[7] = qHTS of Nrf2 Activators: LOPAC Validation (AID 624149)
Method in brief: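 Following overnight seeding in 5% FBS OPTI-MEM, AREc32_Fluc cells receive compounds for a 24 hr incubation at 37 deg C with 5% CO2. Steady-Glo is added, and after 30 min at RT luminescence is recorded.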

[8] = target: Glucagon-like peptide 1 receptor (Homo sapiens) (UniProt P43220); test: qHTS of GLP-1 Receptor Agonists: LOPAC Validation (AID 624148);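 also: higher luminescence signal means agonism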
Glucagon-like peptide 1 receptor (Homo sapiens), sequence (P43220 whole entry, looked up): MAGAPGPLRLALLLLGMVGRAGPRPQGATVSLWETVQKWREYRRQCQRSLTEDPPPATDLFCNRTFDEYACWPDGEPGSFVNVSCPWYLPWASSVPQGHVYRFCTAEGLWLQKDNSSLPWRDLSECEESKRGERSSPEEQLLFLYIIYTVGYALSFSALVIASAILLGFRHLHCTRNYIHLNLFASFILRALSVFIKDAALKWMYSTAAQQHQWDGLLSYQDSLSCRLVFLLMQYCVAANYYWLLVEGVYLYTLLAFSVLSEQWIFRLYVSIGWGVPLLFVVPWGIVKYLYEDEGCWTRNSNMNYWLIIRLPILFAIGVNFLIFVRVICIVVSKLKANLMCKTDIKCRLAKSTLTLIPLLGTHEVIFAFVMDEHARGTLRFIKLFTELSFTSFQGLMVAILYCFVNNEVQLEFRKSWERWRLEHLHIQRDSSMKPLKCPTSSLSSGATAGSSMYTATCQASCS
Method in brief: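 HEK293 cells stably co-expressing a cAMP-responsive luciferase reporter and a hypersensitive GLP-1R were plated 12 h at 37 °C and exposed to compounds for 4-6 hr at 37 °C, 5% CO2. Luminescence was read 12 min after adding detection reagent.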

[9] = target: Retinoic acid receptor RXR-alpha (Homo sapiens) (UniProt P19793); test: qHTS assay for small molecule antagonists of retinoid X receptor alpha signaling (AID 588546; active = well fitted inhibition curve with a large enough effect in the signal ratio, with a control signal flat, not every such curve was filed as active; the % refers to the signal ratio;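 also: cells stimulated with 9-cis-retinoic acid as agonist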); conditions: HEK293T RXRa-UAS-bla, beta-lactamase ratio, antagonist mode
Retinoic acid receptor RXR-alpha (Homo sapiens), sequence (P19793 whole entry, looked up): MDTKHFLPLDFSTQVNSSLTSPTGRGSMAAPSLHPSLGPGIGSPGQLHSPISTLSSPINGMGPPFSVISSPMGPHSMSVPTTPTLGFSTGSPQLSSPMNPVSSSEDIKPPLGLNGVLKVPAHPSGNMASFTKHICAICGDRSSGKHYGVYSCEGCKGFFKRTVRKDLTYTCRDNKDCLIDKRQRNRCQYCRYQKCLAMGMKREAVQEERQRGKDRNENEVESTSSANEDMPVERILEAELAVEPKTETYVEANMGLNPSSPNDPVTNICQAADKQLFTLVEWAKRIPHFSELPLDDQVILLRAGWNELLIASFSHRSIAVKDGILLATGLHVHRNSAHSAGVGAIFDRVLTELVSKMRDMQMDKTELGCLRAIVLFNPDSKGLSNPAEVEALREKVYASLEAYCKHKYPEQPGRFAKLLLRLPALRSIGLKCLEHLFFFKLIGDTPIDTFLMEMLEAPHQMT
Method in brief: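 Beta-lactamase reporter inhibition, read as CCF4 fluorescence ratio (ex 405, em 460/530 nm) after 2 h at RT. HEK293T UAS-bla cells, 2500/well, were stimulated with 9-cis-RA at 500 or 100 nM final alongside test compound for 18 h at 37 C.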

[10] = target: Thyroid hormone receptor beta (Homo sapiens) (UniProt P10828); test: qHTS assay for small molecule antagonists of thyroid hormone receptor beta signaling (AID 588547; active = well fitted inhibition curve with a large enough effect in the signal ratio, with a control signal flat, not every such curve was filed as active; the % refers to the signal ratio;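 also: cells stimulated with 0.4 nM T3 agonist during compound exposure; series mostly up to about 77 µM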); conditions: TR-UAS-bla HEK293, beta-lactamase ratio, antagonist mode, 18 h
Thyroid hormone receptor beta (Homo sapiens), sequence (P10828 whole entry, looked up): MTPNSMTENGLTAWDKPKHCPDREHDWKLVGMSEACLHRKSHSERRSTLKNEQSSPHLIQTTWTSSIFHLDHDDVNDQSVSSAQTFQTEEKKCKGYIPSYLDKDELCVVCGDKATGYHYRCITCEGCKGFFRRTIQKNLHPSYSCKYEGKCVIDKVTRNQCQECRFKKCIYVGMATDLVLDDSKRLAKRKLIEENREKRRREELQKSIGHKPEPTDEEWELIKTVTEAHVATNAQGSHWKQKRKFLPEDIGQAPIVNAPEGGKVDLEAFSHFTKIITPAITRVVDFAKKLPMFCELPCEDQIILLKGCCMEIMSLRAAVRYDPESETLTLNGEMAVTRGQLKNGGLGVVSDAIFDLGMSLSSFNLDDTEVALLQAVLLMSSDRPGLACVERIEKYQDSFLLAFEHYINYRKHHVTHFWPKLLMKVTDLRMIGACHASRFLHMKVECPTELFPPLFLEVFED
Method in brief: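 TR-UAS-bla GripTite HEK293 cells in 2% charcoal/dextran FBS medium were preincubated 4 h at 37 C, given compound (0.59 nM to 92 uM) plus 0.4 nM T3 (final) for 18 h, then CCF4 for 2 h at RT; Hill fit gave IC50.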

SMILES	Potency [1]	Potency [2]	Potency [3]	outcome [4]	outcome [5]	outcome [6]	outcome [7]	outcome [8]	max response [9]	activity change % (negative = inhibition) [10]
NCCc1ccc(O)c(O)c1	inactive	inactive	inactive	inactive	inactive	inactive	inactive			
Cc1cn[nH]c1	inactive	inactive	inactive		inactive	inactive	inactive	inactive		
CC(c1cc2ccccc2s1)N(O)C(N)=O (stereo unspecified)	inactive	inactive	inactive	inactive						
CC(C[N+](C)(C)C)OC(N)=O (stereo unspecified)	inactive	inactive	inactive		inactive	inactive	inactive	inactive		
CC(C)NCC(O)COc1ccc(COCCOC(C)C)cc1 (stereo unspecified)	inactive	inactive	inactive		inactive	inactive	inactive	inactive		
NC(=O)c1cnccn1	inactive	inactive	inactive		inactive	inactive	inactive	inactive	6.87%	
NS(=O)(=O)c1cc2c(cc1Cl)NC=NS2(=O)=O	inactive	inactive	inactive	inactive	inactive	inactive	inactive	inactive	14.3%	-11.5%
O=C1CCc2cc(OCCCCc3nnnn3C3CCCCC3)ccc2N1	inactive	inactive	inactive		inactive	inactive	inactive	inactive		
CC(C)(C)NCC(O)c1ccc(O)c(CO)c1 (stereo unspecified)	inactive	inactive	inactive		inactive	inactive				
Nc1ccc(S(=O)(=O)Nc2ccnn2-c2ccccc2)cc1	inactive	inactive	inactive	inactive	inactive	inactive	inactive	inactive		
N#Cc1ccc(C(c2ccc(C#N)cc2)n2cncn2)cc1	inactive	inactive	inactive	inactive						
Nc1nc2[nH]cc(CCc3ccc(C(=O)N[C@@H](CCC(=O)O)C(=O)O)cc3)c2c(=O)[nH]1	inactive									
NC[C@H](O)c1ccc(O)c(O)c1	inactive	inactive	inactive	inactive	inactive	inactive	inactive		-6.6%	13.6%
Cc1ccccc1C(OCCN(C)C)c1ccccc1 (stereo unspecified)		inactive	inactive		inactive	inactive	inactive	inactive	-11.6%	
Cn1cnc([N+](=O)[O-])c1Sc1ncnc2nc[nH]c12	inactive	inactive	inactive		inactive	inactive	inactive	inactive	-8.6% and -5.48%	18.7%
N[C@@H]1CONC1=O	inactive	inactive	inactive	inactive	inactive	inactive	inactive	inactive		
C[C@]12CCC(=O)C=C1CC[C@@H]1[C@@H]2[C@@H](O)C[C@@]2(C)[C@H]1CC[C@]2(O)C(=O)CO					inactive	inactive	inactive	inactive	-13.2%	20.5%
CC(=O)Oc1ccccc1C(=O)O	inactive	inactive	inactive	inactive	inactive	inactive	inactive	inactive	7.17% and 4.37%	

SMILES	Potency [1]	Potency [2]	Potency [3]	outcome [4]	outcome [5]	outcome [6]	outcome [7]	outcome [8]	max response [9]	activity change % (negative = inhibition) [10]
CCCCNc1cc(C(=O)O)cc(S(N)(=O)=O)c1Oc1ccccc1	inactive	inactive	inactive	inactive	inactive	inactive	inactive	inactive		
Cc1c(C)c2c(c(C)c1O)CCC(C)(COc1ccc(CC3SC(=O)NC3=O)cc1)O2 (stereo unspecified)	inactive		inactive	inactive					-61.7%	
Cc1[nH]c(=O)c(C#N)cc1-c1ccc2nccn2c1	inactive	inactive	inactive			inactive	inactive	inactive		
CCCC(CCC)C(=O)O	inactive	inactive	inactive		inactive	inactive		inactive		-9.25% and 16%
Cc1[nH]c(=O)c(C#N)cc1-c1ccncc1		inactive	inactive		inactive	inactive	inactive	inactive	-8.79%	-2.81%
COc1ccc2nc(S(=O)Cc3ncc(C)c(OC)c3C)[nH]c2c1 (stereo unspecified)	inactive		inactive	inactive					-42%	-6.03%
O=C1CCC(N2C(=O)c3ccccc3C2=O)C(=O)N1 (stereo unspecified)	inactive	inactive	inactive	inactive	inactive	inactive	inactive	inactive	-2.36%	4.95%
Clc1cccc(Cl)c1NC1=NCCN1	inactive	inactive	inactive		inactive	inactive	inactive	inactive		
CNC[C@H](O)c1cccc(O)c1	inactive	inactive	inactive		inactive	inactive	inactive		-13.6%	16.7%
N=c1nc(N2CCCCC2)cc(N)n1O	inactive	inactive	inactive	inactive	inactive	inactive	inactive	inactive		
CCCc1nc2c(C)cc(-c3nc4ccccc4n3C)cc2n1Cc1ccc(-c2ccccc2C(=O)O)cc1	inactive									
NC(N)=NC(=O)c1nc(Cl)c(N)nc1N	inactive	inactive	inactive		inactive	inactive	inactive	inactive	33%	4.66%
O=c1[nH]cnc2[nH]ncc12	inactive	inactive	inactive		inactive	inactive	inactive	inactive	-1.1%	5.35%
O=NN(CCCl)C(=O)NCCCl	inactive	inactive	inactive		inactive	inactive	inactive	inactive	0.269%	11.9%
Cc1cc2c(C(C)C)c(O)c(O)c(C=O)c2c(O)c1-c1c(C)cc2c(C(C)C)c(O)c(O)c(C=O)c2c1O	inactive			inactive	inactive	inactive	inactive	inactive		
Cn1cnc2c(F)c(Nc3ccc(Br)cc3Cl)c(C(=O)NOCCO)cc21		inactive								
CCOC(=O)C1=C[C@@]2(CC)CCCN3CCc4c(n1c1ccccc41)[C@H]32		inactive								
Nc1nc2ccc(OC(F)(F)F)cc2s1			inactive		inactive	inactive	inactive	inactive		
Clc1ccc(Nc2nnc(Cc3ccncc3)c3ccccc23)cc1		inactive		inactive						

SMILES	Potency [1]	Potency [2]	Potency [3]	outcome [4]	outcome [5]	outcome [6]	outcome [7]	outcome [8]	max response [9]	activity change % (negative = inhibition) [10]
CCN(CC)CCCC(C)Nc1ccnc2cc(Cl)ccc12 (stereo unspecified)					inactive	inactive	inactive	inactive		
Nc1ncnc2nc(-c3ccc(N4CCOCC4)nc3)cc(-c3cccc(Br)c3)c12					inactive	inactive				
CCOC(=O)C1=C[C@]2(CC)CCCN3CCc4c(n1c1ccccc41)[C@@H]32	141 nM (active) and 31.6 nM (active)	inactive		inactive	inactive	inactive	inactive	inactive		
Cc1ccc(N(CC2=NCCN2)c2cccc(O)c2)cc1		inactive	inactive	inactive		inactive	inactive	inactive		
NCCCC(N)(C(=O)O)C(F)F (stereo unspecified)		inactive	inactive	inactive	inactive	inactive	inactive	inactive		
CCc1ccc(CCOc2ccc(CC3SC(=O)NC3=O)cc2)nc1 (stereo unspecified)	inactive		inactive	inactive						
Nc1nc2c(ncn2COCCO)c(=O)[nH]1		inactive	inactive		inactive	inactive	inactive	inactive		
CCCc1nn(C)c2c(=O)[nH]c(-c3cc(S(=O)(=O)N4CCN(C)CC4)ccc3OCC)nc12		inactive	inactive	inactive						
Cc1cccc(-c2[nH]c(C(C)(C)C)nc2-c2ccc3nccnc3c2)n1					inactive	inactive	inactive	inactive		
CNC(=O)c1ccccc1Sc1ccc2c(/C=C/c3ccccn3)n[nH]c2c1		510 nM (active)								
O=C(NOC[C@H](O)CO)c1ccc(F)c(F)c1Nc1ccc(I)cc1F		inactive								
O=c1n(CCCN2CCN(c3cccc(Cl)c3)CC2)nc2ccccn12		inactive	inactive		inactive	inactive	inactive	inactive		
C#Cc1cccc(Nc2ncnc3cc(OCCOC)c(OCCOC)cc23)c1	inactive	inactive		inactive						
CC(C)C[C@H](NC(=O)[C@@H](O)[C@H](N)Cc1ccccc1)C(=O)O		inactive	inactive	inactive	inactive	inactive	inactive	inactive		
CC(C)(Sc1ccc(CCN(CCCCC2CCCCC2)C(=O)NC2CCCCC2)cc1)C(=O)O	inactive				inactive	inactive	inactive	inactive		
OC(CN1CCC(Cc2ccc(F)cc2)CC1)c1ccc(Cl)cc1 (stereo unspecified)	0.0178 µM (active)	inactive			inactive	inactive	inactive	inactive		
Cc1cnc(NC(=O)C2=C(O)c3ccccc3S(=O)(=O)N2C)s1	inactive	inactive			inactive	inactive	inactive			
NNCCc1ccccc1	inactive		inactive			inactive	inactive	inactive		
Cc1oncc1C(=O)Nc1ccc(C(F)(F)F)cc1	inactive		inactive		inactive	inactive	inactive	inactive		
